# Hits are enriched below; roughly 8.3% of the tested compounds scored in any of these assays.
# BCR signal inh = chronic active BCR signaling inhibition; 0.05% of 340,000 active; AID 493014; ABC-DLBCL IkBa-CBG/CBR reporter, luminescence ratio, 4 h; Potency, µM (highest dose often 46.1 µM), without a hit: top-dose activity change, negative = inhibition, actives largely listed as inhibitors; active = well fitted inhibition curve with a large enough effect in the signal ratio, with a control signal flat, not every such curve was filed as active; inconclusive = small, poorly fitted or top-dose-only effect, or effect the other way, or a change in a side signal; the % refers to the signal ratio;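 note: potency is the fitted concentration of half-maximal effect; plate controls were basal doxycycline-induced cells for no effect and cells given 10 µM MG132 for full effect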
#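 TMD8 ABC-DLBCL cells carrying doxycycline-inducible green luciferase fused to IkappaBalpha plus unfused red luciferase were exposed to compounds (up to 46 uM) for 4 hrs at 37C. Activity came from the overlap-corrected green/red luminescence ratio.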
# SW480 rereplic = induces DNA re-replication in SW480 colon adenocarcinoma cells; SW480 DNA re-replication, Hoechst DNA content imaging, 48 h; Potency, µM (series often up to 46.1 µM), for the others: at the highest dose re-replication activation, hits mostly activators; 1.8% of 340,000 active; AID 624297; note: potency is the fitted concentration of half-maximal effect; % of control where 0% means no effect; nearly all actives have a fitted effect of over 55% in size
#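 Readout is total intensity of Hoechst-stained nuclei, excited at 405 nm and collected at 500-530 nm. Compound treatment lasted 48 hr at 37 C in 5% CO2 before staining.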
# Giardia killer = kills Giardia lamblia; AID 540267; 0.15% of 340,000 active; Giardia lamblia trophozoite viability; activity change, % at 7.66 µM, hits read low; in the data active = activity change below about -80%; inconclusive = between about -30% and that limit;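 note: parasites exposed to compound for two days anaerobically before the ATP read; % is set by controls: 0 for no effect and ±100 for the full control effect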
#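 Trophozoites 100 cells/well + cpd; 48 hrs, 37 deg C, anaerobic. ATPLite 1-Step added, 15-30 min RT, luminescence read (ATP-based viability).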
# RORgamma inh = ROR gamma (mouse) transcription inhibition; Potency, µM (series often up to 53.6 µM), for inactives: at the top dose activity change, negative = inhibition, most hits filed as inhibitors; 5.4% of 310,000 active; Drosophila S2 Gal4-RORgamma UAS-luciferase reporter, 20 h; P51450; AID 2551; note: potency is the fitted concentration of half-maximal effect; % is set by controls: 0 for no effect and ±100 for the full control effect; nearly all actives have a fitted effect of over 60% in size
# Target sequence (P51450 whole entry, looked up, the tested form may be a part): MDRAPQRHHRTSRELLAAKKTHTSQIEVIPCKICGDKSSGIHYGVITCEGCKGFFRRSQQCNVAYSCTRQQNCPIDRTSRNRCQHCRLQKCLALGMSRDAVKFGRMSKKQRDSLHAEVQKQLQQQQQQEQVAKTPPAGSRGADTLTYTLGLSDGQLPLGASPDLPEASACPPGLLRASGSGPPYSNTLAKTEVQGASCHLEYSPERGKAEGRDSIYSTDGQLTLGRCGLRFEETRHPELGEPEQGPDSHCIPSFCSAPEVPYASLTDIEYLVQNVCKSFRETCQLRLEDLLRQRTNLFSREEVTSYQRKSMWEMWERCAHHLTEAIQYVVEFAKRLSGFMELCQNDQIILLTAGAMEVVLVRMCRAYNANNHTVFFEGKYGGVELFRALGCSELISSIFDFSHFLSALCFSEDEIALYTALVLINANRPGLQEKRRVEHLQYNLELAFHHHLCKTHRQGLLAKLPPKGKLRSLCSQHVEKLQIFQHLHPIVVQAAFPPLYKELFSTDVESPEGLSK
#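 ROR gamma transcriptional activity was tracked as Gal4-UAS luciferase output in stably transfected Drosophila Schneider cells, with compound added 1 hr before 700 uM copper sulfate induction and a 20 hr ambient-temperature incubation.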
# MCF10A rerep = induces DNA re-replication in MCF 10a normal breast cells. 2.9% of 350,000 active. MCF 10A DNA re-replication, Hoechst nuclear intensity, 48 h. Potency, µM (highest dose often 46.1 µM), for the others: top-dose activity, positive = re-replication, actives largely listed as activators; note: potency is the fitted concentration of half-maximal effect; % of control where 0% means no effect; nearly all actives have a fitted effect of over 50% in size
# VP16 counter = inhibits Gal4-VP16 luciferase reporter, ROR gamma counter-screen; Drosophila S2 Gal4-VP16 UAS-luciferase, luminescence, 20 h; Potency, µM (titrated, usually from 53.6 µM), without a hit: at the highest dose activity, negative = inhibition, hits mostly inhibitors; 3.5% of 310,000 active;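 note: Gal4-VP16 expression switched on by copper sulfate through the metallothionein promoter; potency is the fitted concentration of half-maximal effect; % is set by controls: 0 for no effect and ±100 for the full control effect; nearly all actives have a fitted effect of over 50% in size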
# The depositor's hits bear a star; ? = inconclusive; nt = not tested or not shown; [ ] = remark or other dose. Unless noted, calls come from the whole dose curve; as a rule, active = well fitted curve in the direction sought with a large enough effect; inconclusive = small, poorly fitted or top-dose-only effect, or another doubt; inactive = no such curve, though single readings can be large; an effect the other way counts as inactive or inconclusive.
SMILES,BCR signal inh,SW480 rereplic,Giardia killer,RORgamma inh,MCF10A rerep,VP16 counter
CCC1=NN(C(=O)Cc2ccc(OC)cc2)C(O)(C(F)(F)F)C1 (centres undefined),-0.8%,-2.8%,7.3,11.2µM*,1.9%,?
COc1cc(NC(=O)CN2CCN(CC(=O)Nc3ccccc3OC)CC2)cc(OC)c1,-3.3%,0.0%,0.4,14.3%,?,-7.3%
CC(=O)c1cc2c(cc1NC(=O)C1CN(C(C)=O)c3ccccc3O1)OCO2 (centres undefined),2.3%,-4.0%,3.4,nt,-0.5%,nt
C[C@H](CO)N1C[C@H](C)[C@@H](CN(C)S(C)(=O)=O)Oc2c(NC(=O)Cc3ccccc3)cccc2C1=O,0.3%,0.116µM*,-5.5,nt,-4.4%,nt
Cc1scc(C(=O)N2CCN(c3ccc(Cl)cc3)CC2)c1C,-0.8%,-6.3%,20.8,?,14.1%,7.1%
CCOc1ccc2nc(N/C(N)=N/S(C)(=O)=O)nc(C)c2c1,?,13.0%,-10.9,4.5%,13.9%,5.9%
CSc1ccccc1OCc1cc(C(=O)NCCc2ccco2)no1,-8.0%,-2.0%,-6.5,5.3%,15.1%,?
CCS(=O)(=O)NCC(c1cccnc1)N1CCN(c2ccc(F)cc2)CC1 (centres undefined),8.8%,0.4%[9.22 µM],-12.6,1.8%,20.7%,-1.2%
CN(Cc1cn[nH]c1-c1ccc2c(c1)OCO2)C1CCOCC1,0.8%,-1.2%,4.8,-0.2%,1.3%,6.7%
CC(NC(=O)c1sc2cc([N+](=O)[O-])ccc2c1Cl)C(C)(C)C (centres undefined),-6.4%,2.2%,2.6,?,15.7%,12.6µM*
Clc1ccc(NNc2ccnc3cc(Cl)ccc23)cc1,0.6%,-2.7%,12.8,-30.3%,?,-1.4%
CC1CC2CCCC(O)=C2C(=O)O1 (centres undefined),nt,2.0%,9.0,nt,0.6%,nt
Cc1cc(SCc2ccc(Cl)cc2Cl)nc(=O)[nH]1,-4.8%,?,-4.6,7.5%,9.2µM*,0.1%
CC(=O)Nc1cc2c(ccc3ccccc32)oc1=O,3.2%,13.0%,-14.9,-29.2%,12.5%,16.9%
COC(=O)[C@]1(Cc2ccccc2)N[C@H](CN(C)C(=O)Nc2ccc(C)cc2)[C@@H]2C(=O)N(C)C(=O)[C@@H]21,0.9%,24.1%,-3.6,nt,?,nt
O=C(COc1ccccc1)NNc1nc2ccccc2s1,-8.2%,-5.9%,25.6,5.01µM*,0.5%,11.2µM*
COc1ccc2c(c1)c(CC(=O)Nc1ccccc1OC)c(C)n2C(=O)c1ccc(Cl)cc1,?,0.5%,37.7,25.2%,16.4µM*,-10.6%
O=C(NCc1ccc(F)cc1)c1cc2c(s1)CS(=O)(=O)C2,?,7.1%,4.9,-5.5%,?,-3.6%
CC(C)(C)c1cc(C(=O)NNC(=O)Nc2ccccc2)n(Cc2ccccc2)n1,?,-0.9%,2.7,0.0631µM*,?,-40.0%
O=C(N/N=C/c1ccc[nH]1)c1ccccc1O,?,?,6.4,1.26µM*,-31.7%,5.62µM*
O=C1COc2ccc(C(=O)CCl)cc2N1,1.6%,20.6µM*,-11.0,?,20.6µM*,?
COc1ccc(Cc2c(O)nc(SCC(=O)NC(C)(C)C)[nH]c2=O)cc1,-1.3%,-0.3%,3.2,-2.7%,1.7%,3.2%
CSc1nc2ccccc2cc1/C=C(\C#N)c1cccc(Cl)c1,-1.4%,?,3.1,-36.2%,8.2µM*,-5.1%
CCN1CCN(CCNC(=O)c2ccc(/C=C3/Sc4ccccc4N(Cc4ccccc4C)C3=O)cc2)CC1,?,7.31µM*,31.7,?,18.4µM*,17.8µM*
COc1cc(/C=C/C(=O)c2ccc([N+](=O)[O-])o2)ccc1O,?,0.058µM*,-11.8,nt,?,nt
CC1S/C(=N/N=C2CCCCC2)NC1=O (centres undefined),?,-3.0%,-11.5,10µM*,-4.9%,?
c1ccc2sc(N3CCN(Cc4ccc5c(c4)OCO5)CC3)nc2c1,nt,nt,nt,?,nt,4.0%
